{"source": "PubChem BioAssay AID2530", "about": "(National Center for Advancing Translational Sciences (NCATS), 2010)", "note": "Results filed as inconclusive are left out. Entries that show only a call come without a potency. Activity calls are given as the source filed them. Calls come from the whole dose curve; as a rule, active = well fitted inhibition curve with a large enough effect; inconclusive = small, poorly fitted or top-dose-only effect; inactive = flat fitted curve, though single readings scatter. Potency is the fitted concentration of half-maximal effect."}
{"target": "Luciferin 4-monooxygenase (Photuris pensylvanica) (UniProt Q27757)", "assay": "Secondary Assay for Luciferase (Kinase-Glo TM) Inhibition Counterscreen", "settings": "Kinase-Glo luciferase enzyme, luminescence; series mostly up to 58.1 µM", "experimental": "NIH Chemical Genomics Center [NCGC] Malcolm Walkinshaw, Hugh Morgan, Linda Gilmore University of Edinburgh, UK MLPCN Grant: 1 R03 MH085697-01 NCGC Assay Overview: Luciferase (Kinase-Glo, Promega Corporation) was assayed for its ability to generate light using ATP and luciferin as substrates. The ATP concentration in the assay (10 uM) was within the linear range of enzyme activity for the assay conditions used. This assay was used as an counter screen for human pyruvate kinase M2 isoform.\nNCGC Assay Protocol Summary: Four uL of substrate mix (final concentration, 50 mM imidazole pH 7.2, 50 mM KCl, 7 mM MgCl2, 10 uM ATP, 0.01% Tween 20, 0.05% BSA) was dispensed into white 1536 well plates. Twenty-three nL of compound was delivered by a pin tool and 2 uL of luciferase detection mix (Kinase-Glo, Promega)) was added. Following 8-minute incubation at ambient temperature, luminescence was measured by a ViewLux (Perkin Elmer) at 5 seconds exposure/plate. Data were normalized to the controls for basal activity (DMSO only) and 100% inhibition (40 uM SIB 1757) and curve fitting was performed using Hill equation."}
{"smiles": "Cc1cc(O)c(-c2cc(O)c(C)cc2O)cc1O", "Potency": "inactive"}
{"smiles": "COc1ccc2c(c1)c1ccc3c(c1n2C)C(=O)C=CC3=O", "Potency": "inactive"}
{"smiles": "Cc1ccc(NS(=O)(=O)c2ccc3c(c2)CCN(C(=O)C(F)(F)F)C3)cc1C", "Potency": "inactive"}
{"smiles": "O=C1c2ccccc2C(=O)N1Cc1cccnc1", "Potency": "inactive"}
{"smiles": "O=C1c2ccccc2C(=O)N1c1cnc2ccccc2c1", "Potency": "inactive"}
{"smiles": "O=C(Nc1cccc(O)c1)C(=O)Nc1ccccn1", "Potency": "20.6 µM (active)"}
{"smiles": "COc1ccc(-c2cc3nc(C)n(N)c(=O)c3s2)cc1", "Potency": "2.31 µM (active)"}
{"smiles": "CNc1cccc(S(=O)(=O)N2CCN(S(=O)(=O)c3ccc4c(c3)OCCO4)CC2)c1", "Potency": "inactive"}
{"smiles": "CCOC(=O)C(C(C)=O)c1c(Br)c(O)c(O)c2c(C(=O)c3ccc(C)cc3)coc12", "note": "(stereo not given)", "Potency": "inactive"}
{"smiles": "CC(C)CN=Cc1c(O)c([N+](=O)[O-])cc2oc3c(c12)CCCC3", "Potency": "inactive"}
{"smiles": "O=C1CCc2cc(S(=O)(=O)Nc3ccncc3)ccc2N1", "Potency": "inactive"}
{"smiles": "Cc1cc(C)n2c(Nc3ccccc3)c(-c3ccc(C)o3)nc2n1", "Potency": "inactive"}
{"smiles": "O=C1CCc2cc(S(=O)(=O)Nc3ccccn3)ccc2N1", "Potency": "inactive"}
{"smiles": "O=C(/C=C/Nc1ccccc1Br)c1ccccn1", "Potency": "13 µM (active)"}
{"smiles": "Cc1ccc(-c2nc3cnccn3c2Nc2ccc(C(C)C)cc2)o1", "Potency": "inactive"}
{"smiles": "COc1ccc(S(=O)(=O)Nc2ccc(C)c(C)c2)cc1", "Potency": "inactive"}
{"smiles": "O=C1c2ccccc2C(=O)N1c1cccc(O)c1", "Potency": "inactive"}
{"smiles": "Cc1ccc(NS(=O)(=O)c2ccc(F)cc2)cc1C", "Potency": "inactive"}
{"smiles": "O=C1C=CC(=O)N1c1cccc(-c2ccccc2)c1", "Potency": "inactive"}
{"smiles": "Nc1ccc2nc(-c3ccccc3)sc2c1", "Potency": "11.6 µM (active)"}
{"smiles": "Cn1c2cc(S(C)=O)sc2c2cnn(Cc3cccc(O)c3)c(=O)c21", "note": "(stereo not given)", "Potency": "inactive"}
{"smiles": "Cc1ccc(NS(=O)(=O)c2ccc3c(c2)n(C)c(=O)n3C)cc1C", "Potency": "inactive"}
{"smiles": "COc1cc(N2C(=O)C=CC2=O)c(OC)cc1Cl", "Potency": "inactive"}
{"smiles": "O=C1c2ccccc2C(=O)N1c1ccccn1", "Potency": "inactive"}
{"smiles": "Cc1ccc(N2C(=O)c3ccccc3C2=O)c(C)c1", "Potency": "inactive"}
{"smiles": "Cc1ccc(NS(=O)(=O)c2cc3c(cc2N2CCCCC2)NC(=O)CC3)cc1C", "Potency": "inactive"}
{"smiles": "Cn1c(-c2ccc(Br)o2)nc2ccccc21", "Potency": "10.3 µM (active)"}
{"smiles": "Cc1nc(N/N=C/c2ccccn2)sc1C", "Potency": "5.8 µM (active)"}
{"smiles": "O=C1c2ccccc2C(=O)N1c1ccccc1O", "Potency": "inactive"}
{"smiles": "O=C1CCc2cc(S(=O)(=O)Nc3ccccc3-c3ccccc3)ccc2N1", "Potency": "inactive"}
{"smiles": "O=C1c2ccccc2C(=O)N1c1ccncc1", "Potency": "inactive"}
{"smiles": "N/C(=N\\OC(=O)c1ccccc1)c1ccccn1", "Potency": "4.61 µM (active)"}
{"smiles": "Cc1ccc(NS(=O)(=O)c2cccc(Cl)c2)cc1C", "Potency": "inactive"}
{"smiles": "O=C1CCc2cc(S(=O)(=O)Nc3ccc(-c4ccccc4)cc3)ccc2N1", "Potency": "inactive"}
{"smiles": "CC[n+]1c(C)sc2sc3ccccc3c21", "Potency": "inactive"}
{"smiles": "Cc1ccc(NS(=O)(=O)c2cc3c(cc2Br)NC(=O)CO3)cc1C", "Potency": "inactive"}
{"smiles": "Cc1ccc(NS(=O)(=O)c2cc3c(cc2-c2ccco2)NC(=O)CO3)cc1C", "Potency": "inactive"}
{"smiles": "O=C1CCc2cc(S(=O)(=O)Nc3ccccc3Cl)ccc2N1", "Potency": "inactive"}
{"smiles": "COc1ccc(NS(=O)(=O)c2ccc3c(c2)CCC(=O)N3)cc1", "Potency": "inactive"}
{"smiles": "O=S(=O)(Nc1ccc(O)c(NS(=O)(=O)c2ccccc2)c1)c1ccccc1", "Potency": "inactive"}
